Common to all, as to test: NCI-60 one-dose screen, 48 h (100 = growth as untreated, 0 = no growth, -100 = all killed)
Common to all, as to conditions: 10 µM unless noted

Assay [1] relates to SK-MEL-2 melanoma.
The subject of assay [2] is EKVX NSCLC.
In assay [3] the test system is SN12C renal.
In assay [4] the test system is UO-31 renal.
In assay [5] the test system is TK-10 renal.
Assay [6] concerns ACHN renal.
In assay [7] the test system is CAKI-1 renal.
In assay [8] the test system is A498 renal.
Assay [9] has as its system MOLT-4 leukemia.
For assay [10], the system named is SR leukemia.
Assay [11] relates to RPMI-8226 leukemia.
Assay [12] has as its system OVCAR-8 ovarian.
Assay [13] deals with OVCAR-4 ovarian.
Assay [14] deals with SK-OV-3 ovarian.
Assay [15] relates to IGROV1 ovarian.
Assay [16] has as its system OVCAR-3 ovarian.
For assay [17], the system named is HS 578T breast.
In assay [18] the test system is NCI/ADR-RES ovarian.
For assay [19], the system named is OVCAR-5 ovarian.

Molecules are shown by their SMILES. Compounds without any hit were thinned out: in the full panel of roughly 83,000, 20% have a hit.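 For each line, cells grew in 96-well plates with the test compound present at a single concentration for 48 hours.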 A number with no mark means an inactive call. Activity calls are given as the source filed them. How the source made its calls: active means growth percent below 10; inactive means the rest.

Turning to `O=C(Nc1ccc(Nc2ccncc2)cc1)c1ccc(C(=O)Nc2ccc(Nc3ccncc3)cc2)cc1`, the growth is 53.7% in assay [1]; 91.8% in assay [2]; 88.1% in [3]; 89.4% in [4]; 137% in [5]; 97.2% in assay [6]. Further, the growth was 81.6% in assay [7]; 117% in assay [8]; 71.5% in [9]; 52.4% in assay [10]; 3.64% (active) in assay [11]; 74.5% in [12]. The growth was 68.1% in [13]; 68% in [14]; 75.8% in assay [15]; 111% in [16]; 88.2% in [17]; 109% in assay [18].
Consider `COc1ccc(C(=O)COc2ccc(/C=C3\Oc4ccccc4C3=O)cc2)cc1`, for which the growth in assay [1] was 103%; in assay [2], 99%; in assay [3], 97.2%; in assay [4], -44.4% (active); in assay [5], 136%; in assay [6], 101%. Also, the growth in assay [7] is 91%; in assay [8], 106%; in [9], 81.7%; in assay [10] it was 108%; in [11], 89%; in [12], 98.9%. For the same compound, the growth in [19] is 96.8%; in assay [13], 99.2%; in assay [14], 103%; in assay [16] it was 102%; in [17], 100%; in [18] it was 91.8%.
On to `C[C@@]1(CCC#N)[C@H]2CC[C@@H]3[C@H]4[C@H](C(=O)/C=C/c5cccnc5)CC[C@]4(C#N)CC[C@@]3(C)[C@]2(C)CC[C@H]1C(=O)/C=C/c1cccnc1`, for which the growth was 77.7% in assay [1]; 98.1% in assay [2]; 65.4% in assay [3]; 87.3% in [4]; 101% in assay [5]; 56.3% in assay [6]. Moreover, the growth in assay [7] was 68.7%; in assay [8], 99%; in [9] it was 11.7%; in [10], 12.9%; in [12], 34.7%; in assay [19] it was 136%. Besides, the growth in assay [13] was 69.1%; in assay [14] it was 89.7%; in assay [15], 45.7%; in [16], 39.9%; in assay [17] it was 78.4%; in assay [18], 65.1%.
With `COc1nc2c(c(=O)n1C)CN(c1ccccc1)C(=O)CN2C`, the growth in assay [1] was 69.6% [100 µM]; in [2], 58.2% [100 µM]; in [3], 51.3% [100 µM]; in assay [4] it was 26% [100 µM]; in assay [5] it was 52.3% [100 µM]; in assay [6], 46.4% [100 µM]. Also, the growth in [7] was 61.7% [100 µM]; in assay [8], 61% [100 µM]; in assay [9], 40.6% [100 µM]; in assay [10], 51.5% [100 µM]; in [12], 47.4% [100 µM]; in assay [19], 79.9% [100 µM]. In addition, the growth in assay [13] was 53.4% [100 µM]; in assay [14], 62.5% [100 µM]; in assay [15], 37.6% [100 µM]; in assay [16], 56.5% [100 µM]; in [17] it was 59.9% [100 µM]; in [18], 54.2% [100 µM].
In the case of `N#CCN1C(=O)C2C3=C(CCCC3)SC2N=C1CN1CCCC1` (centres undefined), the growth in [1] was 83.5%; in assay [2], 96%; in assay [3], 100%; in assay [4] it was 7.35% (active); in assay [5] it was 104%; in [6], 104%. The growth in assay [7] is 104%; in [8], 100%; in assay [9], 79.9%; in assay [10], 81.1%; in [12] it was 97.7%; in assay [19], 101%. The growth in assay [13] is 101%; in [14], 109%; in assay [16], 113%; in assay [17], 108%; in [18], 96.3%.
Consider `CN1CCN(CC(=O)Nc2nc(-c3cccc(NS(=O)(=O)c4cccc5c(N(C)C)cccc45)c3)cs2)CC1`, for which the growth in assay [1] was 94.3%; in assay [2], 66.4%; in assay [3], 69.7%; in assay [4], 58.3%; in [5], 100%; in assay [6], 82.3%. Also, the growth in assay [7] is 67.9%; in assay [8], 96.8%; in [9], 46.2%; in assay [10], 11.5%; in [12], 87.9%; in [19], 86.6%. For the same compound, the growth was 61.2% in assay [13]; 93.1% in assay [14]; 86.6% in [15]; 75% in assay [17]; 87.3% in assay [18].
`C[n+]1cccc(CC(=O)NO)c1`: the growth is 100% in assay [1]; 102% in assay [2]; 94.7% in assay [3]; 97.3% in [4]; 94.8% in [5]; 98.4% in assay [6]. The growth in [7] was 104%; in assay [8], 115%; in assay [10], 98.4%; in assay [12] it was 95.3%; in assay [19], 110%; in [13], 106%. For the same compound, the growth in assay [14] is 90.9%; in [15] it was 101%; in [16], 110%; in assay [17] it was 101%; in assay [18], 105%.
In the case of `Cc1cc(Cl)ccc1Nc1nc(C(F)(F)F)ccc1C(=O)N/N=C/c1ccc(N(C)C)cc1`, the growth in assay [1] is -6.44% (active); in assay [2] it was 26.3%; in [3] it was 57.7%; in assay [4], 22.7%; in assay [5], 25.8%; in [6], 24.6%. Besides, the growth was 22.6% in assay [7]; 34.7% in assay [8]; 12.8% in assay [9]; -26.1% (active) in [11]; 18.7% in assay [12]; 43.2% in [19]. The growth in assay [13] was 16%; in assay [14] it was 42.3%; in assay [15] it was 21%; in assay [17], 39.4%; in assay [18], 16.1%.
As for `O=C1OC(c2nc3ccccc3s2)=C/C1=C\c1ccc(O)cc1`, the growth in assay [1] was 110%; in assay [2], 102%; in assay [3], 93.9%; in assay [4], 75.8%; in assay [5] it was 114%; in assay [6], 99.5%. The growth is 85.4% in assay [7]; 108% in [8]; 102% in assay [9]; 106% in assay [12]; 85.5% in assay [19]; 100% in assay [13]. The growth is 103% in assay [14]; 95.1% in assay [15]; 110% in assay [16]; 89.6% in assay [17]; 106% in assay [18].
`CC1=CN2C(=O)C3C4=C(CCCC4)SC3N=C2CN1c1c(C)cccc1C` (centres undefined): the growth in [1] was 116%; in assay [2], 81%; in assay [3], 99.6%; in assay [4], 90.7%; in [5] it was 100%; in assay [6], 96.2%. Also, the growth is 81.1% in [7]; 92% in assay [8]; 77% in assay [9]; 54.4% in [11]; 109% in assay [12]; 93.3% in [13]. Also, the growth in assay [14] is 114%; in [15], 107%; in [17], 103%; in [18] it was 99.6%.
Consider `CCCCCCCCn1ccc2cc(NC(=O)Cn3cc(CN4CCCC4)nn3)ccc21`, for which the growth in assay [1] is 68.6%; in [2], 88.8%; in assay [3] it was 44.4%; in assay [4], 6.9% (active); in [5] it was 89.9%; in assay [6] it was 89.4%. The growth in assay [7] is 8.76% (active); in assay [8], 87.2%; in assay [9], 32.8%; in assay [11], -66% (active); in [19] it was 88.4%; in assay [13] it was 76.2%. The growth in [14] was 87.2%; in assay [15], 76%; in assay [16], 51.9%; in [17] it was 76.8%; in assay [18], 92.7%.
In the case of `O=C(NC(CSSCC(NC(=O)c1ccccc1)C(=O)O)C(=O)O)c1ccccc1` (centres undefined), the growth is 97.3% in [1]; 103% in assay [2]; 102% in assay [3]; 91.8% in [4]; 101% in assay [5]; 102% in assay [6]. The growth in assay [7] is 91.6%; in assay [8], 86.1%; in assay [9], -1.1% (active); in [11] it was 104%; in assay [12], 104%; in assay [19], 105%. The growth is 128% in [13]; 102% in assay [14]; 96.7% in assay [15]; 99.6% in [16]; 96.3% in assay [17]; 97.3% in assay [18].
Consider `O=c1cc(-c2ccc(Cl)cc2)[nH]c2ccccc12`, for which the growth in assay [1] is 79.7%; in [2], 68.3%; in assay [3], 96.9%; in assay [4], 74.6%; in [5], 110%; in assay [6], 85.6%. Besides, the growth in [7] is 73.7%; in [8], 75.1%; in assay [9], 110%; in assay [11], 71.5%; in [12] it was 102%; in assay [14], 90.4%. Besides, the growth in assay [15] was 81.7%; in assay [16], 81.7%; in [17] it was 106%; in [18] it was 62.2%.
For the compound `COC(=O)c1c2c(c(C)[n+]([O-])c1C)C(=O)C(NCc1ccc(F)c(Cl)c1)=CC2=O`, the growth in assay [1] was 29.4%; in assay [2] it was 37.8%; in assay [3], -0.149% (active); in [4], 41.7%; in assay [5] it was 58.8%; in [6], 30.9%. Moreover, the growth in [7] was 34%; in assay [8], 78%; in [9], -19.2% (active); in assay [12], -14.5% (active); in assay [19], 38.2%; in assay [13] it was -96.4% (active). Moreover, the growth in [14] is 87.2%; in [15] it was 3.18% (active); in [16], -21.3% (active); in assay [17], 68%; in [18], 0.134% (active).
For `C=CC(=O)Nc1cccc(Oc2nccc(Nc3nnc(C4CC4)s3)n2)c1`, the growth is 108% in assay [1]; 104% in assay [2]; 87.4% in assay [3]; 72.4% in assay [4]; 104% in assay [5]; 97.7% in assay [6]. For the same compound, the growth is 92.3% in assay [7]; 101% in [8]; 75.7% in assay [9]; 56% in assay [11]; 91.4% in assay [12]; 98.7% in assay [19]. Moreover, the growth in [13] was 101%; in assay [14], 112%; in [15], 93.6%; in assay [16], 89.5%; in assay [17], 91.6%; in [18], 96.8%.
As for `CC/C=C1/C(=O)C=C[C@@H]1C/C=C\CCCC(=O)O`, the growth is 87% in [1]; 101% in [2]; 79.9% in assay [3]; 103% in assay [4]; 105% in assay [5]; 85.5% in assay [6]. Also, the growth is 84.9% in assay [7]; 104% in [8]; 9.64% (active) in assay [9]; 20% in [10]; 66.5% in assay [12]; 123% in assay [19]. Moreover, the growth in assay [14] is 111%; in assay [15], 114%; in assay [16] it was 82.2%; in assay [17] it was 69.1%; in [18] it was 91.5%.
Turning to `COc1ccc2oc3c(C)c4c(c(C)c3c2c1)C(=O)N(Cc1ccccc1)C4=O`, the growth in [1] was 105%; in assay [2], 92.9%; in [3] it was 89.8%; in assay [4] it was 80.7%; in [5], 120%; in assay [6], 88.3%. The growth in assay [7] is 81.1%; in [8] it was 109%; in [9], 106%; in [11] it was 100%; in assay [12] it was 91.2%; in assay [19], 99.9%. The growth in assay [13] was 90.7%; in assay [14], 103%; in assay [15] it was 94.6%; in assay [16], 89.3%; in assay [17] it was 85.5%; in [18] it was 95.3%.
